Source: PubChem BioAssay (National Center for Advancing Translational Sciences (NCATS))
Shown are actives, neighbours in structure and some others; about 3.2% of the full set was active somewhere.
TRb-SRC2 inh: inhibitors of human thyroid hormone receptor beta-SRC2 interaction | P10828 | TRbeta-SRC2 peptide binding, fluorescence polarization; receptor liganded with 1 µM T3 | Potency, µM (top dose mostly 106 µM), hits mostly inhibitors | actives 0.065% (n = 280,000) | AID 1469; also: nearly all actives have a fitted effect of over 50% in size
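Each compound concentration gave % activity, normalized to unbound and bound Texas Red SRC2 controls, from polarization read after 5 hr ambient incubation with T3-loaded human TRb LBD.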
Tau ThT inhib: inhibitors of human tau fibril formation, thioflavin T binding | P10636 | recombinant tau K18 P301L, heparin-induced fibrillization, ThT fluorescence | Potency, µM (series often up to 57.4 µM), actives largely listed as inhibitors | actives 2.1% (n = 270,000) | AID 1460; also: nearly all actives have a fitted effect of over 55% in size
Target sequence (P10636 561-689 P618L limits assumed): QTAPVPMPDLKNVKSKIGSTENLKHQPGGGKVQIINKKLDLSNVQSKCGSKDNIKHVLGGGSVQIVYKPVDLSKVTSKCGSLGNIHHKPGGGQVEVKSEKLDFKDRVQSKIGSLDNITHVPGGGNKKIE
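Heparin-induced fibrillization of the P301L-mutant K18 repeat-domain fragment of human tau was followed by ThT binding in quantitative high-throughput format.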
GoLoco inh red: blocks human Gai1 binding to RGS12 GoLoco peptide, red readout; P63096; Gai1:RGS12 GoLoco peptide FP, rhodamine, 10 min; Potency, µM (top dose mostly 61.6 µM), usual class: inhibitors; actives 0.44% (n = 230,000); active = well fitted inhibition curve with a large enough effect, not every such curve was filed as active; inactive = no such curve, though single readings can be large or run the other way; also: nearly all actives have a fitted effect of over 30% in size
Target sequence (P63096 whole entry, looked up): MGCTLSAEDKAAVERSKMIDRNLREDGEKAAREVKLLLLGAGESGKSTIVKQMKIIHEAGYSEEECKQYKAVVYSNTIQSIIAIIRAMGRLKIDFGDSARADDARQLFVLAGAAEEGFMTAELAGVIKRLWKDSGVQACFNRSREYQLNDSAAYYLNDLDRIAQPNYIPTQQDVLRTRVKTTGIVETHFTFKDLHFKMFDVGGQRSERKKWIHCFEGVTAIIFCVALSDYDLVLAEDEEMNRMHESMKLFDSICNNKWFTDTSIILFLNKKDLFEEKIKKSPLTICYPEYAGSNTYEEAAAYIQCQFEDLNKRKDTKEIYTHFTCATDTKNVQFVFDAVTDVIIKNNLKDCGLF
Tau FP inhib: blocks human tau fibril formation measured by polarization; P10636; K18 P301L tau heparin fibrillization, Alexa594 FP, 6 h; Potency, µM (top dose mostly 57.7 µM), usual class: inhibitors; actives 0.39% (n = 280,000); also: nearly all actives have a fitted effect of over 55% in size
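FP of Alexa 594-tau after heparin (20 uM) induction. Substrate: human K18 P301L, 15 uM unlabeled, 0.24 uM labeled. Buffer 100 mM sodium acetate pH 7. 6 hr, 37 C.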
TR SRC2 fluor cs: alters Texas Red total fluorescence, flagging assay interference; Potency, µM (top dose mostly 106 µM); TRb/SRC2 Texas Red total fluorescence interference; actives 0.29% (n = 280,000); active = well fitted curve in either direction with a large enough effect; inconclusive = small, poorly fitted or top-dose-only effect
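Flags fluorescent or light-absorbing compounds by total fluorescence, S + 2P, at 555 nm excitation and 632 nm emission. Mixture: 20 nM Texas Red SRC2 peptide, 0.6 uM human TRb LBD, 1 uM T3, 5% DMSO; compound exposure 5 h at ambient temperature.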
Tau fluor counter: counter-screen for tau fibril formation inhibitors | tau K18 P301L Alexa594 fluorescence, heparin fibrillization | Potency, µM (highest dose often 57.7 µM) | actives 0.93% (n = 280,000) | AID 1463; also: nearly all actives have a fitted effect of over 55% in size
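Human tau K18 P301L (15 uM unlabeled, 0.24 uM Alexa 594-labeled) in 100 mM sodium acetate pH 7 with 20 uM heparin, 6 hr at 37 C. ThT 30 uM added, 1 hr ambient; Alexa 594 FP and total fluorescence read at 555/632 nm.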
Hits are given with their value; ! = not active in a repeat; [ ] = another dose, or the depositor's remark. Unless noted, calls follow the shape of the dose curve; as a rule, active = well fitted curve in the direction sought with a large enough effect; inconclusive = small, poorly fitted or top-dose-only effect, or another doubt; inactive = no such curve, though single readings can be large; an effect the other way counts as inactive or inconclusive.

Screening CCC1(CCCC(=O)c2ccc(F)cc2)C(=O)NC(=S)NC1=O returned TRb-SRC2 inh inactive, Tau ThT inhib inactive, GoLoco inh red 2µM, Tau FP inhib inactive, TR SRC2 fluor cs inactive and Tau fluor counter inactive.
`O=c1[nH]c(=O)n(CCC2=CCCCC2)c(O)c1/C=N/Nc1ccccc1` gave TRb-SRC2 inh inactive, Tau ThT inhib inactive, GoLoco inh red inactive, Tau FP inhib inactive, TR SRC2 fluor cs inactive and Tau fluor counter inactive.
C=C(C)C(=O)OCC(CC)CCCC (stereo not drawn) was read as TRb-SRC2 inh inactive and TR SRC2 fluor cs inactive.
For CON(C)C(=O)Nc1ccc(Br)cc1 the results were TRb-SRC2 inh inactive and TR SRC2 fluor cs inactive.
Cc1ccccc1-n1c(O)c(/C=C2/C(c3ccccc3)=Nc3ccccc32)c(=O)[nH]c1=O was read as TRb-SRC2 inh inconclusive, Tau ThT inhib inactive, GoLoco inh red inactive, Tau FP inhib inactive, TR SRC2 fluor cs 32µM[quencher] and Tau fluor counter inactive.
For COc1ccc(Nc2cc(C)c3cc(NC(=O)c4ccccc4Cl)ccc3n2)cc1 the results were TRb-SRC2 inh inactive, Tau ThT inhib 4µM, Tau FP inhib inconclusive, TR SRC2 fluor cs inactive and Tau fluor counter 8.9µM[quencher].
Screening Clc1ccc(C(Cl)(Cl)Cl)cc1 returned TRb-SRC2 inh inactive and TR SRC2 fluor cs inactive.
CC1(C)CC(=O)C2=C(C1)OC(N)=C([N+](=O)[O-])C2c1ccc(C#N)s1 (stereo not drawn) was read as TRb-SRC2 inh inactive, Tau ThT inhib 8.9µM, GoLoco inh red inactive, Tau FP inhib inconclusive, TR SRC2 fluor cs inactive and Tau fluor counter inconclusive.
Screening CC1=NN(c2ccccc2)C(=O)C1/C=C1/C(=O)NC(=O)N(c2cc(C)cc(C)c2)C1=O (stereo not drawn) returned TRb-SRC2 inh inactive, Tau ThT inhib 11µM, GoLoco inh red inactive, Tau FP inhib inactive, TR SRC2 fluor cs inactive and Tau fluor counter inactive.
For CS/C(C)=N/OC(=O)N(C)SN(C)C(=O)O/N=C(\C)SC the results were TRb-SRC2 inh inactive and TR SRC2 fluor cs inactive.
CNC(=O)O/N=C(\C)SC was read as TRb-SRC2 inh inactive and TR SRC2 fluor cs inactive.
For CC1CCCC(C2(O)C(=O)Nc3ccccc32)C1=O (stereo not drawn) the results were TRb-SRC2 inh inactive, Tau ThT inhib inactive, GoLoco inh red 14.1µM, Tau FP inhib inactive, TR SRC2 fluor cs inactive and Tau fluor counter inactive.
CC1(C(=O)Nc2ccc(O)c(Cl)c2Cl)CCCCC1 was read as TRb-SRC2 inh inactive and TR SRC2 fluor cs inactive.
Screening O=C1C=C2C(=CCOC2O)O1 (stereo not drawn) returned TRb-SRC2 inh inactive, Tau ThT inhib 2.24µM, GoLoco inh red inactive, Tau FP inhib 2µM, TR SRC2 fluor cs inactive and Tau fluor counter inactive.
For Clc1ccc(C2(Cn3cncn3)CC(Br)CO2)c(Cl)c1 (stereo not drawn) the results were TRb-SRC2 inh inactive and TR SRC2 fluor cs inactive.
Cc1cccc(-n2c(O)c(/C=C3/C(c4ccccc4)=Nc4ccccc43)c(=O)[nH]c2=O)c1 was read as TRb-SRC2 inh inactive, Tau ThT inhib inconclusive, GoLoco inh red inactive, Tau FP inhib inactive, TR SRC2 fluor cs inactive and Tau fluor counter inactive.
For O=c1[nH]sc2cc(F)ccc12 the results were TRb-SRC2 inh inactive, Tau ThT inhib 11µM, GoLoco inh red inactive, Tau FP inhib 28µM, TR SRC2 fluor cs inactive and Tau fluor counter inactive.
O=C1NC(=O)N(Cc2ccccc2)C(=O)/C1=C\N1CCCc2ccccc21 was read as TRb-SRC2 inh inactive, Tau ThT inhib inactive, GoLoco inh red inactive, Tau FP inhib inactive, TR SRC2 fluor cs inactive and Tau fluor counter inactive.
Screening CCC(C)n1c(O)c(/C=N/Nc2ccccc2)c(=O)[nH]c1=S (stereo not drawn) returned TRb-SRC2 inh inactive, Tau ThT inhib 18µM, GoLoco inh red inactive, Tau FP inhib inactive, TR SRC2 fluor cs inactive and Tau fluor counter inconclusive.
For O=c1c(O)c(-c2ccc(O)c(O)c2)oc2cc(O)cc(O)c12 the results were TRb-SRC2 inh inactive, Tau ThT inhib 12.6µM, GoLoco inh red inactive, Tau FP inhib inconclusive, TR SRC2 fluor cs inconclusive and Tau fluor counter 10µM[quencher].
Screening O=c1c(C=NCc2cccs2)c(O)n(C2CCCCC2)c(=O)n1C1CCCCC1 returned TRb-SRC2 inh inactive, Tau ThT inhib inactive, GoLoco inh red inactive, Tau FP inhib inactive, TR SRC2 fluor cs inactive and Tau fluor counter inactive.
`O=C(O)c1c(Cl)ccc2cc(Cl)cnc12` gave TRb-SRC2 inh inactive and TR SRC2 fluor cs inactive.
For COc1ccc2oc(=O)c(C(=O)NCCc3c(C)[nH]c4ccc(F)cc34)cc2c1 the results were TRb-SRC2 inh inactive, Tau ThT inhib inconclusive, Tau FP inhib inconclusive, TR SRC2 fluor cs inactive and Tau fluor counter 7.9µM[quencher].
For O=c1cc(C(F)(F)F)c2cc3c4c(c2o1)CCCN4CCC3 the results were TRb-SRC2 inh inactive, Tau ThT inhib inactive, GoLoco inh red 13µM, Tau FP inhib inactive, TR SRC2 fluor cs inactive and Tau fluor counter inactive.
C=C1CC[C@H](O)C/C1=C/C=C1\CCC[C@]2(C)[C@@H]([C@H](C)CCCC(C)C)CC[C@@H]12 was read as TRb-SRC2 inh inactive, Tau ThT inhib 22.4µM, GoLoco inh red inactive, Tau FP inhib inconclusive, TR SRC2 fluor cs inactive and Tau fluor counter inactive.
Clc1ccc(-c2cc(Cl)c(Cl)cc2Cl)cc1Cl was read as TRb-SRC2 inh inactive and TR SRC2 fluor cs inactive.
CC(C)N1CC=C(c2c[nH]c3ccccc23)CC1 was read as TRb-SRC2 inh inactive, Tau ThT inhib inactive, GoLoco inh red inactive, Tau FP inhib inactive, TR SRC2 fluor cs inactive and Tau fluor counter inactive.
Nc1ccccc1Cl was read as TRb-SRC2 inh inactive, GoLoco inh red 50µM and TR SRC2 fluor cs inactive.
Screening Nc1c(C(=O)Nc2ccc(Br)cc2F)sc2nc3c(cc12)N1CCC3CC1 returned TRb-SRC2 inh inactive, Tau ThT inhib inactive, Tau FP inhib inactive, TR SRC2 fluor cs 10µM[quencher] and Tau fluor counter inconclusive.
`O=C(O)C(F)(F)C(F)(F)C(F)(F)C(F)(F)C(F)(F)C(F)(F)C(F)(F)C(F)(F)F` gave TRb-SRC2 inh inconclusive and TR SRC2 fluor cs 126µM![quencher].
`CC(=O)Nc1cccc([As](=O)(c2cccc(NC(C)=O)c2)c2cccc(NC(C)=O)c2)c1` gave TRb-SRC2 inh inactive, Tau ThT inhib inactive, GoLoco inh red 5.01µM, Tau FP inhib inactive, TR SRC2 fluor cs inactive and Tau fluor counter inactive.
`CCC[CH2][Sn]1([CH2]CCC)[O]C(=O)C=CC(=O)[O]1` gave TRb-SRC2 inh inactive and TR SRC2 fluor cs inactive.
N=C(N)c1c(O)n(C2CCCCC2)c(=O)n(C2CCCCC2)c1=O was read as TRb-SRC2 inh inactive, Tau ThT inhib inactive, GoLoco inh red inactive, Tau FP inhib 28µM, TR SRC2 fluor cs inactive and Tau fluor counter inconclusive.
